# In PubChem BioAssay (Tox21):
# “And” between values parts separate entries of the source, which are not always exact repeats. Equal entries are not always repeated. Inconclusive results are not listed. A call without a number means that no potency is given here. More than one record can exist for a structure, and the calls need not agree. The source made the active and inactive calls. The call rests on the fitted dose curve; in most records, active means well fitted cell-killing curve with a large enough effect in the repeat runs (not every such curve was filed as active); inconclusive means weak or mixed curves, or effect the other way; inactive means no such curve, though single readings can be large or run the other way.
# Assay: qHTS assay to identify small molecule antagonists of the farnesoid-X-receptor (FXR) signaling pathway - cell viability counter screen (AID 743221); further: nearly all actives have a fitted effect of over 50% in size
# Conditions: FXR-bla HEK293T viability, CellTiter-Glo luminescence, 16 h; series mostly up to 62.6 µM
# From the text: National Center for Advancing Translational Sciences [NCATS]
# NIH Chemical Genomics Center [NCGC]
# U.S. Environmental Protection Agency [EPA]
# National Institutes of Environmental Health Sciences [NIEHS]
# National Toxicology Program [NTP]
# U.S. Food and Drug Administration [FDA]
# The farnesoid-X-receptor (FXR), a nuclear hormone receptor, is highly expressed in liver, intestine, kidney and adrenal cortex. Natural ligands of FXR are the bile acids (Cholic acid, Chenodeoxy cholic acid etc). FXR is an important regulator of diverse metabolic pathways, including the bile acid homeostasis, lipid and glucose metabolisms. FXR regulates the expression of target genes by binding either as a monomer or as a heterodimer with the retinoid X receptor (RXR). Numerous studies have reported that FXR exerts protective function during cholestasis, diabetes, liver regeneration, and cancer. To identify compounds that inhibit FXR signaling, GeneBLAzer FXR-UAS-bla HEK 293T cell line (Invitrogen, Carlsbad, CA) containing a beta-lactamase reporter gene under the control of a UAS response element was used to screen the Tox21 10K compound library. The cytotoxicity of the Tox21 compound library against the FXR-bla cell line was tested in parallel by measuring the cell viability using CellTiter-Glo assay in the same wells.
# Tox21 Assay Protocol Summary:
# FXR-bla cells were dispensed at 5000 cells/5uL/well in 1536-well black wall/clear bottom plates using a Multidrop Combi (Thermo Fisher Scientific, Waltham, MA) dispenser. After the assay plates were incubated at 37 C and 5% CO2 for 5 h, 23 nL of compounds dissolved in DMSO, positive controls or DMSO only was transferred to the assay plate by a Pintool station (Kalypsys, San Diego, CA), followed by addition of 1 uL Chenodeoxycholic acid (50 uM, final concentration in the wells). The assay plates were incubated at 37C for 16 h. After 1 uL of LiveBLAzerTM B/G FRET substrate was added using a Bioraptr Flying Reagent Dispenser (FRD) workstation (Beckman Coulter, Indianapolis, IN), the plates were incubated at room temperature for 2 h, and fluorescence intensity was measured by an Envision plate reader (PerkinElmer, Shelton, CT). For cell viability readout that measures cytotoxicity, 4uL/well of CellTiter-Glo reagent was added into the assay plates using a Bioraptr FRD. After 30 min incubation at room temperature, the luminescence intensity in the plates was measured using a ViewLux plate reader (PerkinElmer).
# Potency means the concentration at half of the fitted maximal effect.
row,SMILES,Potency
1,CCCCCCOCCOCCO,inactive
2,CC(C)(C)c1cccc(C(C)(C)C)c1O,inactive
3,CCCCCCC(C)O (stereo not given),inactive
4,Cc1ccc(C)c(O)c1,inactive
5,Nc1cc([N+](=O)[O-])ccc1C(=O)O,inactive
6,CCc1cccc2c3c([nH]c12)C(CC)(CC(=O)O)OCC3 (stereo not given),inactive
7,O=C1OC2(c3ccccc31)c1cc(I)c(O)c(I)c1Oc1c2cc(I)c(O)c1I,inactive
8,Oc1ccc(C(c2ccc(O)cc2)C(Cl)(Cl)Cl)cc1,inactive
9,NCCOCCO,inactive
10,C=CC(=O)OCCCC,inactive
11,C=CCNCC=C,inactive
12,COC(=O)c1ccc(C)cc1,inactive
13,CCCOCCO,inactive
14,CC1(C)O[C@@H]2C[C@H]3[C@@H]4C[C@H](F)C5=CC(=O)C=C[C@]5(C)[C@@]4(F)[C@@H](O)C[C@]3(C)[C@]2(C(=O)CO)O1,inactive
15,CC(=O)[C@@]1(O)CC[C@H]2[C@@H]3C[C@H](C)C4=CC(=O)C=C[C@]4(C)[C@@]3(F)[C@@H](O)C[C@@]21C,inactive
16,C=CN1CCCC1=O,inactive
17,C=C1C[C@H]2[C@@H]3C=C(C)C4=CC(=O)CC[C@]4(C)[C@H]3CC[C@]2(C)[C@@]1(OC(C)=O)C(C)=O,inactive
18,C=C[C@@]1(C)CC(=O)[C@]2(O)[C@@]3(C)[C@@H](O)CCC(C)(C)[C@@H]3[C@H](O)[C@H](OC(C)=O)[C@@]2(C)O1,1.74 µM (active)
19,O=C1CCc2ccccc2O1,inactive
20,C[C@]12CC[C@@H]3c4ccc(O)cc4CC[C@H]3[C@@H]1CC[C@@H]2O,inactive

row,SMILES,Potency
1,C=CCOC(=O)C(=C)C,inactive
2,CCOC(=O)C(C)Oc1ccc(Oc2cnc3cc(Cl)ccc3n2)cc1 (stereo not given),inactive
3,CCCCCCCCCCCCCO,inactive
4,C1CN(SSN2CCOCC2)CCO1,inactive
5,[Na+],inactive
6,O=Cc1ccccc1C=O,inactive
7,C/C=C/C(=O)N(CC)c1ccccc1C,inactive
8,ClC/C=C/CCl,inactive
9,CN(C)CCCN1c2ccccc2Sc2ccc(Cl)cc21,43.6 µM (active) and 26.6 µM (active)
10,COc1ccc(-c2coc3cc(O)cc(O)c3c2=O)cc1,inactive
11,CCC(=O)O[C@H]1[C@H](O[C@@H]2[C@@H](C)[C@H](O[C@H]3C[C@@](C)(OC)[C@@H](O)[C@H](C)O3)[C@@H](C)C(=O)O[C@H](CC)[C@@](C)(O)[C@H](O)[C@@H](C)C(=O)[C@H](C)C[C@@]2(C)O)O[C@H](C)C[C@@H]1N(C)C,32.5 µM (active) and inactive
12,Nc1ccc(O)c(N)c1,inactive
13,Nc1ccc2c(c1)C(=O)c1ccccc1C2=O,inactive
14,C[C@]12CC[C@@H]3c4ccc(O)cc4CC[C@H]3[C@@H]1CC[C@H]2O,inactive
15,CC(C)[N+](C)(CCOC(=O)C1c2ccccc2Oc2ccccc21)C(C)C,inactive
16,CC(=O)Oc1c(C)c(C)c2c(c1C)CC[C@@](C)(CCC[C@H](C)CCC[C@H](C)CCCC(C)C)O2,inactive
17,CC1(C)NC(=O)N(c2ccc([N+](=O)[O-])c(C(F)(F)F)c2)C1=O,inactive
18,CC(=O)Nc1ccc2c(c1)Cc1cc(NC(C)=O)ccc1-2,inactive
19,CCC/C=C/C=O,inactive
20,Clc1ccc(Sc2cc(Cl)c(Cl)cc2Cl)cc1,inactive
